Source: PubChem BioAssay (National Center for Advancing Translational Sciences (NCATS))
DT40 TDP1 no CPT = qHTS for Inhibitors of human tyrosyl-DNA phosphodiesterase 1 (TDP1): qHTS in cells in absence of CPT | DT40 Tdp1-/- hTDP1 cells, no CPT, ATP luminescence, 48 h | Potency, µM (titrated, usually from 46.2 µM), inactives show at the highest dose activity change, negative = growth inhibition, most hits filed as inhibitors | 420,000 compounds, 15% hits | AID 686978, 2013; note: % is set by controls: 0 for no effect and ±100 for the full control effect; nearly all actives have a fitted effect of over 55% in size
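No-CPT arm: Tdp1-/-;hTDP1 DT40 cells (400/well) plus compounds, incubated ≥48 hr at 37 °C. Readout CellTiter-Glo luminescence.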
HepG2 viability = kills HepG2 cells in TGF-b inhibitor counter-screen | 410,000 compounds, 0.76% hits | HepG2 CAGA-GFP viability, ATP luminescence, 18 h | Potency, µM (series often up to 46.1 µM), inactives show at the highest dose activity change, negative = cytotoxicity, hits mostly cytotoxic
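HepG2 CAGA-GFP cells (1000/well, DMEM with 1% FBS) received compound, then TGF-beta at 500 pg/mL final, and were incubated 18 hours at 37 degrees C. Viability was read by CellTiter-Glo luminescence. Media-only wells were set as complete cell-killing and DMSO as no toxicity.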
ATXN viability = reduces viability in counter-screen for ATXN expression inhibitors; S2 cells (HEK-293 line with an ATXN2-luciferase reporter) viability, CellTiter-Fluor protease fluorescence, 24 h; Potency, µM (series often up to 56.7 µM), hits mostly cytotoxic; 400,000 compounds, 0.49% hits; AID 651635; note: nearly all actives have a fitted effect of over 40% in size
TGFb inhibitor = TGF-b pathway inhibition; Potency, µM (doses to about 46.1 µM), without a hit: top-dose activity, negative = inhibition, actives largely listed as inhibitors; 410,000 compounds, 1.2% hits; HepG2 CAGA-GFP TGF-b/SMAD3 reporter, GFP fluorescence, 18 h; TGF-beta stimulated, 500 pg/mL final; note: % is set by controls: 0 for no effect and ±100 for the full control effect; nearly all actives have a fitted effect of over 65% in size
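Per well, imaged GFP fluorescence of HEPG2 CAGA-GFP cells gives the signal; cells get compound, then TGF-beta (500 pg/mL final), 18 h at 37 degrees C; %Activity versus -TGF-beta and +DMSO controls.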
DT40 TDP1 CPT = DT40-hTDP1 cell growth loss with CPT. chicken DT40 Tdp1-/-;hTDP1 cells + 20 nM CPT, ATP luminescence, 48 h. Potency, µM (top dose mostly 46.2 µM), without a hit: at the top dose activity change, negative = growth inhibition, hits mostly inhibitors. 420,000 compounds, 12% hits. AID 686979; note: % is set by controls: 0 for no effect and ±100 for the full control effect; nearly all actives have a fitted effect of over 55% in size
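Chicken DT40 Tdp1-/- cells complemented with human TDP1, 400 cells/well, exposed to compounds plus 20 nM camptothecin for at least 48 h at 37 C; viability read as ATP content by CellTiter-Glo luminescence.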
ATXN2 expr inh = reduces ATXN2 reporter expression in HEK-293 cells; HEK-293 ATXN2-luciferase reporter, luminescence, 24 h; Potency, µM (highest dose often 57 µM), for the others: top-dose activity change, negative = inhibition, most hits filed as inhibitors; 360,000 compounds, 0.72% hits; note: % is set by controls: 0 for no effect and ±100 for the full control effect; nearly all actives have a fitted effect of over 55% in size
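qHTS (up to 57 uM final) was run with 24 h compound exposure of reporter cells at 37 °C. Each well was multiplexed: SteadyGlo luminescence measured ATXN2-luciferase expression after a fluorogenic Gly-Phe-AFC viability readout (25 uM final).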
Starred values were filed as active, the others as inactive; i = inactive; ? = inconclusive; / = not tested or not shown; ! = not confirmed by another sample; [ ] = remark or other dose. Only some compounds are listed: those with a hit (about 17% of all), similar ones and a draw of the others. Calls come from the whole dose curve; as a rule, active = well fitted curve in the direction sought with a large enough effect; inconclusive = small, poorly fitted or top-dose-only effect, or another doubt; inactive = no such curve, though single readings can be large; an effect the other way counts as inactive or inconclusive. Potency is the fitted concentration of half-maximal effect.

SMILES	DT40 TDP1 no CPT	HepG2 viability	ATXN viability	TGFb inhibitor	DT40 TDP1 CPT	ATXN2 expr inh
C[N+]1(CC(=O)c2ccc(F)cc2)CCc2ccccc2C1 (configuration not stated)	-21%	4%	/	11%	-11%	/
COc1ccc(OC)c(C(=O)/C=C/c2ccccc2C(F)(F)F)c1	21µM*	-100%	i	?	26µM*	?
O=C(Nc1ccc(F)c(Cl)c1)c1ccc2sc([C@H]3C[C@H](O)[C@@H](CO)O3)nc2c1	21µM*	-36%	?	?	18µM*	-27%
COc1ccc(OC)c(NC(=O)Cn2ccn(-c3ccc(F)cc3)c(=O)c2=O)c1	20%	-15%	/	-11%	0%	/
Cc1cc(NS(=O)(=O)c2ccc(NC(=O)CCCOc3cccc(C)c3C)cc2)no1	-11%	0%	i	-3%	-2%	4%
Cc1cc(=O)oc2c(C)c(OC3CCCCC3=O)ccc12 (configuration not stated)	-2%	-7%	i	0%	-5%	24%
C=C1CCC[C@]2(C)C[C@H]3OC(=O)C(CNCC(C)C)[C@H]3CC12 (some centres not stated)	16µM*	-81%	i	?	?	-11%
CCN1/C(=C/C(=O)c2ccco2)Sc2ccccc21	-5%	1%	?	-2%	-19%	16%
O=C1CC(/C=C/c2ccncc2)=Nc2ccccc2N1	5.8µM*	-19%	?	-21%	5.8µM*	20%[11.3 µM]
CCOC(=O)CSc1cc(C)c(C#N)c2nc3ccccc3n12	23µM*	0%	i	-15%	?	-28%[11.3 µM]
CC(C)OCCCN1CC(=O)N2[C@@H](Cc3c([nH]c4ccccc34)C2(C)C)C1=O	?	-7%	i	6%	?	-18%
O=C(NCCN1CCN(Cc2ccccc2)CC1)c1ccc(CS(=O)(=O)c2ccc(Br)cc2)o1	?	-31%	i	-5%	?	-27%
Cc1ccc(NC(=O)CN(C)S(=O)(=O)c2cccs2)cc1C	?	-20%	i	-18%	?	33%
Cc1cc(C)c(NC(=O)CC(=O)c2ccccc2)c(Cl)c1	-5%	-3%	i	22%	-12%	-9%
CC(C)(C)OC(=O)C[C@H]1C/C=C\C[C@H](CC(=O)N(CCO)Cc2ccccc2)C(=O)N[C@@H](Cc2ccccc2)COC1=O	?	2%	i	24%	16µM*	-10%
C=CC[n+]1ccnc2ccccc21	?	1%	/	?	5µM*	/
CCCCCCCCN1C(=O)[C@H](CC(=O)N2CCC(c3ccccc3)CC2)C[C@@]2(C(=O)OC)CCCCC=C12	18µM*	/	?	/	?	-10%
O=C(Nc1cccc(Cl)c1)N1CCC(CN2CCOCC2)CC1	-22%	1%	i	-1%	-12%	14%
CCCCCCNC(=O)O[C@@]12CN(S(=O)(=O)c3ccc(C)cc3)C[C@]1(O)Cn1c(=O)n(CCCCCC)c(=O)n1C2	?	-90%	?	?	0%	?
CC(C)(C)c1ccc(C2(C)NC(=O)NC2=O)cc1 (configuration not stated)	-19%	15%	i	-2%	-5%	-7%
CCCNc1nc(C)cc(-c2cc(C(=O)NCc3ccccc3)on2)n1	-19%	-12%	i	-7%	-3%	-24%
CN(C)Cc1ccccc1-c1nccc(N(C)Cc2ccco2)n1	?	/	/	/	21µM*	/
COC(=O)C1=C(C)N(Cc2ccccc2)C(=NCc2ccc(OC)cc2)N[C@H]1c1ccccc1	8.2µM*	-84%	?	?	7.3µM*	?
CC1CCCN(CCCNC(=O)c2ccc3c(c2)N(Cc2ccc(F)cc2)C(=O)c2ccccc2S3=O)C1 (configuration not stated)	?	-48%	i	?	16µM*	-25%
Cc1cccnc1C(NC(=O)C1CCN(CCCc2ccccc2)CC1)c1ccc(F)cc1 (configuration not stated)	23µM*	-25%	i	14%	?	3%
SMILES	DT40 TDP1 no CPT	HepG2 viability	ATXN viability	TGFb inhibitor	DT40 TDP1 CPT	ATXN2 expr inh
C=C1CC[C@H](O)C/C1=C/C=C1\CCC[C@]2(C)C([C@H](C)CCCC(C)(C)O)CC[C@@H]12 (some centres not stated)	0.021µM*!	/	/	/	0.046µM*!	/
CCCCC[C@H](C)N1C[C@@H](COCc2ccccc2)Oc2cc(N3CC[C@@H](O)C3)ccc2S1(=O)=O	?	/	?	/	?	-1%
COC(=O)C1=CN(CCOC23CC4CC(CC(C4)C2)C3)C=C(C(=O)OC)C1c1ccsc1	12µM*	11%	/	?	?	-27%
COCC(=O)N1CCC2(CC1)CN(C(=O)Nc1cccc(C#N)c1)C2	5%	/	/	/	13%	/
CCCCCCCCN1C(=O)[C@H](CC(=O)NCCCOCCCC)C[C@@]2(C(=O)OC)CCCCC=C12	18µM*	/	?	/	13µM*	?
CC(=O)N1c2ccc(S(=O)(=O)N3CCCC3C(=O)Nc3cccc(F)c3)cc2CC1C (configuration not stated)	?	-5%	i	-19%	16µM*	-12%
O=C(c1ccccc1)c1ccccc1C(=O)c1ccccc1	18µM*	14%	i	50%	?	16%
Cc1cc(C)c(Cn2ncn(-c3ccc(Br)cc3)c2=O)c(C)c1	-18%	-21%	i	-7%	-25%	-2%[11.3 µM]
Cc1c(C(=O)Nc2ccc(F)cc2F)oc2ccc3c(c12)C(=O)CC(C)(C)O3	-10%	-5%	i	19%	-28%	34%
COc1ccc(N2CCN(S(=O)(=O)c3c(C)nc4sccn4c3=O)CC2)cc1	-30%	0%	i	5%	-13%	1%
C=CCn1c(SCC#N)nc2cc(Cl)ccc2c1=O	13µM*	-15%	/	-4%	?	/
COc1ccc(S(=O)(=O)N2CCCCCC2)cc1NC(=O)c1ccccc1S(C)(=O)=O	-3%	-1%	?	-1%	-6%	-2%
CCOc1cc(CN2CCN(S(=O)(=O)Cc3ccccc3)CC2)ccc1OC	23µM*	0%	i	13%	-19%	-25%
O=C(CCCOc1ccc(Br)cc1)Nc1ccc(S(=O)(=O)N2CCOCC2)cc1	16µM*	3%	i	7%	?	?
CC(C)(C)c1cc(C(=O)CCN2CCOCC2)cc(C(C)(C)C)c1O	7.3µM*	-78%	i	?	4.6µM*	-5%
CC1CCCN(CCCOc2ccccc2-c2ccccc2)C1 (configuration not stated)	23µM*	-4%	?	?	?	-24%
